Assay [1] in a line: Human pregnane X receptor (PXR) small molecule agonists, qHTS cell viability counter screen (AID 1346977). Further: nearly all actives have a fitted effect of over 50% in size. Further: potency means the concentration at half of the fitted maximal effect. The essentials: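 Same-well viability read: CellTiter-Fluor added after 23 hr compound exposure, fluorescence measured 1 hr later. Cells were PXR-Luc HepG2 seeded at 2,000/well in 5% charcoal-stripped FBS medium, rested 5 hr before dosing at 37 C.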
(qHTS replaces the single test concentration by a dilution series.)

A short description of assay [2]: Caspase-3/7 induction in HepG2 cells by small molecules, qHTS assay (AID 1346978). Further: nearly all actives have a fitted effect of over 15% in size. The essentials: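 Caspase-3/7 induction was measured by Caspase-Glo 3/7 luminescence (30 min, room temperature) after a 17 hr compound exposure of wild-type HepG2 cells seeded at 2,000 per well and pre-incubated 5 hr.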
Assay [3] can be described thus: Caspase-3/7 induction in CHO-K1 cells by small molecules, qHTS cell viability counter screen (AID 1346979). Further: nearly all actives have a fitted effect of over 35% in size. The essentials:
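Cytotoxicity counter screen: CellTiter-Fluor added to compound-treated wild-type CHO-K1 cells at 16 h (37C, 5% CO2), fluorescence measured 1 h later; same wells as caspase-3/7 measurement.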

Assay [4] can be described thus: Caspase-3/7 induction in CHO-K1 cells by small molecules, qHTS assay (AID 1346980). Further: nearly all actives have a fitted effect of over 15% in size. The procedure, abridged:
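Luminescent Caspase-Glo 3/7 read (30min, room temperature) quantified apoptosis induction. Cells were wild-type CHO-K1, treated with compound for 17hr at 37 C and 5% CO2.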

Assay [5] addresses Nuclear receptor subfamily 1 group I member 2 (Homo sapiens) (UniProt O75469). In words: Human pregnane X receptor (PXR) small molecule agonists, qHTS assay (AID 1346982). Further: nearly all actives have a fitted effect of over 35% in size. Further: potency means the concentration at half of the fitted maximal effect. The essentials:
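Luminescence (ONE-Glo, 30 min RT) after 24 hr compound exposure of PXR-Luc HepG2 cells; cells rested 5 hr post-plating in 5% charcoal-stripped FBS medium.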

Assay [6] concerns the target Nuclear receptor subfamily 1 group I member 2 (Rattus norvegicus) (UniProt Q9R1A7). In words: Rat pregnane X receptor (rPXR) activation by small molecules, qHTS assay (AID 1346983). Further: nearly all actives have a fitted effect of over 20% in size. To be noted: rPXR luciferase reporter cells, One-Glo luminescence, 24 h; max activation: stronger effect = higher value. The essentials:
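Luminescent readout (One-Glo luciferase, 30 min room temperature) followed 24 hr compound treatment at 37 C of rPXR cells plated 2,000 per well and preincubated 5hr; qHTS format with compounds delivered in DMSO.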

Assay [7] addresses Nuclear receptor subfamily 1 group I member 2 (Homo sapiens) (UniProt O75469). As to the kind of experiment: CYP3A4 induction through human pregnane X receptor (PXR) by small molecules, qHTS assay (AID 1346984). Further: nearly all actives have a fitted effect of over 40% in size. The essentials:
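DPX-2 reporter cells; 24h cpd, 37C; Luciferin-IPA 3uM final x3h; One-Glo 30 min RT; lumi read.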

The target in assay [8] is Cytochrome P450 2D6 (Homo sapiens) (UniProt P10635). In words: Cytochrome P450 Family 2 Subfamily D Member 6 (CYP2D6) small molecule antagonists: luciferase reporter qHTS assay (AID 1671196). Further: nearly all actives have a fitted effect of over 50% in size. Further: potency means the concentration at half of the fitted maximal effect. On activity change, negative = inhibition: series mostly up to about 120 µM. The essentials:
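Inhibition of CYP2D6 was gauged by loss of luminescence, since light produced tracks the luciferin generated from a proluciferin substrate. A 10 min room-temperature preincubation preceded 1 h NADPH-supported turnover.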

The target in assay [9] is Cytochrome P450 2C19 (Homo sapiens) (UniProt P33261). In words: Cytochrome P450 Family 2 Subfamily C Member 19 (CYP2C19) small molecule antagonists: luciferase reporter qHTS assay (AID 1671197). Further: nearly all actives have a fitted effect of over 65% in size. Further: potency means the concentration at half of the fitted maximal effect. On activity change, negative = inhibition: series mostly up to about 120 µM. The essentials: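 Relative luminescence units recorded 20 min after the detection reagent stopped a 1 h, 37C CYP2C19 reaction on proluciferin substrate, which was started by NADPH regeneration following 10 min room-temperature compound preincubation; ketoconazole positive control.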
Chain of Cytochrome P450 2C19 (Homo sapiens) (P33261 whole entry, looked up): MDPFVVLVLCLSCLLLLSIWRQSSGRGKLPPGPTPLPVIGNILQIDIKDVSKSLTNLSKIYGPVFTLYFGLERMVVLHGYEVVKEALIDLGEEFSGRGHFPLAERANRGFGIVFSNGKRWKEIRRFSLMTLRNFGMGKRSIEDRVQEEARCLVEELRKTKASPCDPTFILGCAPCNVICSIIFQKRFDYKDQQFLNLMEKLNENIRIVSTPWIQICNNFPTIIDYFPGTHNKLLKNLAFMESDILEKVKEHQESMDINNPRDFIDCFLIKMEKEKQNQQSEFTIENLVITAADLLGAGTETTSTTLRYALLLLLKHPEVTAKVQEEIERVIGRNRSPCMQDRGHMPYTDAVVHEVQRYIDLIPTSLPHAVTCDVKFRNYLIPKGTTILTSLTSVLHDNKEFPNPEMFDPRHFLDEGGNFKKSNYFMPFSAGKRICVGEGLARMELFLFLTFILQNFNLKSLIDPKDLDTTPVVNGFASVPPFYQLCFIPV

The target of assay [10] is Cytochrome P450 2C9 (Homo sapiens) (UniProt P11712). In words: Cytochrome P450 Family 2 Subfamily C Member 9 (CYP2C9) small molecule antagonists: luciferase reporter qHTS assay (AID 1671198). Further: nearly all actives have a fitted effect of over 50% in size. Further: potency means the concentration at half of the fitted maximal effect. On activity change, negative = inhibition: series mostly up to about 120 µM. The procedure, abridged:
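Enzyme-substrate mix preincubated with compound 10 min at room temperature; reaction started with NADPH regeneration solution, 1 h 37C. Luminescent luciferin product read after 20 min detection reagent.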
(Reporter assays use an easily measured gene product as a stand-in for the process of interest.)

Assay [11] has as its target Cytochrome P450 3A4 (Homo sapiens) (UniProt P08684). In words: Cytochrome P450 Family 3 Subfamily A Member 4 (CYP3A4) small molecule antagonists: luciferase reporter qHTS assay (AID 1671201). Further: nearly all actives have a fitted effect of over 50% in size. Further: potency means the concentration at half of the fitted maximal effect. On activity change, negative = inhibition: series mostly up to about 120 µM. The procedure, abridged: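 Recombinant human CYP3A4 converts a proluciferin substrate to luciferin over 1 h at room temperature after NADPH regeneration solution is added (compound preincubated 10 min); detection reagent stops reaction, luminescence read 20 min later as relative units.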

Assay [12] has as its target Voltage-gated inwardly rectifying potassium channel KCNH2 (Homo sapiens) (UniProt Q12809). In words: Human Ether-a-go-go-Related Gene (hERG) channel small molecule antagonists: fluorescence cell-based qHTS assay (AID 1671200). The essentials: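 Thallium flux as potassium surrogate: FluxOR II dye loaded 1 h at room temperature into hERG-expressing U2OS cells, then stimulus buffer added after 10 min. Kinetic 480 nm excitation/540 nm emission read, 2 min.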
For orientation: hERG is a cardiac potassium channel; its block is linked to QT prolongation.

Assay [13] addresses Cytochrome P450 1A2 (Homo sapiens) (UniProt P05177). As to the kind of experiment: Cytochrome P450 Family 1 Subfamily A Member 2 (CYP1A2) small molecule antagonists: luciferase reporter qHTS assay (AID 1671199). Further: nearly all actives have a fitted effect of over 50% in size. Further: potency means the concentration at half of the fitted maximal effect. On activity change, negative = inhibition: series mostly up to about 120 µM. The procedure, abridged: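 Signal from luciferin formed by CYP1A2 from a proluciferin substrate is read as luminescence, expressed in relative luminescence units. Compounds sit with enzyme 10 min, NADPH-driven reaction runs 1 h, all at room temperature.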

The nature of assay [14]: Caspase-3/7 induction in HepG2 cells by small molecules, qHTS cell viability counter screen (AID 1346981). Further: series mostly up to about 92 µM; nearly all actives have a fitted effect of over 30% in size. The procedure, abridged:
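Counter screen for cytotoxicity: HepG2 exposed 16 hr to compounds, then CellTiter-Fluor viability signal (fluorescence, 1 hr reagent incubation).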

Unmarked numbers belong to inactive results. Records with an inconclusive call do not appear. Active and inactive are the calls of the source. The call rests on the fitted dose curve; in most records, active means well fitted curve in the direction sought with a large enough effect in the repeat runs; inconclusive means weak or mixed curves; inactive means no such curve, though single readings can be large; an effect the other way counts as inactive or inconclusive.
On the % scale 0 is the no-effect control and ±100 the full control effect.

Chain of Cytochrome P450 2C9 (Homo sapiens) (P11712 whole entry, looked up): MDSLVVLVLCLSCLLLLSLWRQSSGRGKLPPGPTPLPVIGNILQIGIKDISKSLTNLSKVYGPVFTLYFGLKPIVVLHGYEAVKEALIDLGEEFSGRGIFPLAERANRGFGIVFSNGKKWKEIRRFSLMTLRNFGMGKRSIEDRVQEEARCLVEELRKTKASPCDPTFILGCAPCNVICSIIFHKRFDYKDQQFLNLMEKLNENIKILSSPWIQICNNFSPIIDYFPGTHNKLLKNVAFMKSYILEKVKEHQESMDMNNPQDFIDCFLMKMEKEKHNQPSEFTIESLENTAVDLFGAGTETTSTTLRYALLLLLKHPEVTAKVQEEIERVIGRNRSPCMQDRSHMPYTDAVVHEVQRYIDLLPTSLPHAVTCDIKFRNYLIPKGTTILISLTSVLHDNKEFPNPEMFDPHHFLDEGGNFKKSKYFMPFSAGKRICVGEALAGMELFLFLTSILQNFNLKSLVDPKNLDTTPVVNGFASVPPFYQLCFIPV
Chain of Nuclear receptor subfamily 1 group I member 2 (Homo sapiens) (O75469 whole entry, looked up): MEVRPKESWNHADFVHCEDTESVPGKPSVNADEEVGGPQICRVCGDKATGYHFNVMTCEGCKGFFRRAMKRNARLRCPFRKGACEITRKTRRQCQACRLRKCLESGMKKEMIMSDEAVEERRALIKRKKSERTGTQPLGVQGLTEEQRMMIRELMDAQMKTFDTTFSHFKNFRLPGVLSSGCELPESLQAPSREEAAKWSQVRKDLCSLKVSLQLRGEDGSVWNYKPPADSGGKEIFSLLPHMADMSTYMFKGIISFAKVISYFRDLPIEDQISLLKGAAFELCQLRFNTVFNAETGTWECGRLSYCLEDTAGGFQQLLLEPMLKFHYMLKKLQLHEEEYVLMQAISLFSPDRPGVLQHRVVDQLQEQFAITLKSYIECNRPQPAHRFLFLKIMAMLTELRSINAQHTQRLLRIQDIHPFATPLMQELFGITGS
Chain of Cytochrome P450 2D6 (Homo sapiens) (P10635 whole entry, looked up): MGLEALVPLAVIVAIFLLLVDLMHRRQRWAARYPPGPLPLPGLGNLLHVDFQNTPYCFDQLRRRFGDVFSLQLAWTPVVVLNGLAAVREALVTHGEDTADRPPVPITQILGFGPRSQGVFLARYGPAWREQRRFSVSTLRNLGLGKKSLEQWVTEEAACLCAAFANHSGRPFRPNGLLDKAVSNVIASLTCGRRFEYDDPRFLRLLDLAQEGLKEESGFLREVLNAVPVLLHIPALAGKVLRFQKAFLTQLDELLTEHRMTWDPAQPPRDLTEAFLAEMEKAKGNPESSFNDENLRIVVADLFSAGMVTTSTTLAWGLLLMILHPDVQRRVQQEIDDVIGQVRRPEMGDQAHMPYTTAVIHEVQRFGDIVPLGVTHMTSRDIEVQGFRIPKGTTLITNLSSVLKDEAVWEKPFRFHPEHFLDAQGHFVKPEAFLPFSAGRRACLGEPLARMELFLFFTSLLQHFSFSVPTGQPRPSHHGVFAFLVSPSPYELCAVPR
Chain of Cytochrome P450 1A2 (Homo sapiens) (P05177 whole entry, looked up): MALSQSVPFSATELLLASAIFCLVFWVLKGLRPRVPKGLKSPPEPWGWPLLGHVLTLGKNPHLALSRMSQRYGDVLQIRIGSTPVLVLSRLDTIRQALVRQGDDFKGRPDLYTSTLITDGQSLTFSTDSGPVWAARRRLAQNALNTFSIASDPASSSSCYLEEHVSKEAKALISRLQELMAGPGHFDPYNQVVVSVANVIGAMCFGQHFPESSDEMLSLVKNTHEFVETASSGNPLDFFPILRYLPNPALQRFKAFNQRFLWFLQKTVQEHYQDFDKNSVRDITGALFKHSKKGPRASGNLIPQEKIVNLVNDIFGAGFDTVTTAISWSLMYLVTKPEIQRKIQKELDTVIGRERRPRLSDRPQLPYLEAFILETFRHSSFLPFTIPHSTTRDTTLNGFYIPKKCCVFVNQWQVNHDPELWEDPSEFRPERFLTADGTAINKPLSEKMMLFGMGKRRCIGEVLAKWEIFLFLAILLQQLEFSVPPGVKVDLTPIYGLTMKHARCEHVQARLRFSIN
Chain of Voltage-gated inwardly rectifying potassium channel KCNH2 (Homo sapiens) (Q12809 whole entry, looked up): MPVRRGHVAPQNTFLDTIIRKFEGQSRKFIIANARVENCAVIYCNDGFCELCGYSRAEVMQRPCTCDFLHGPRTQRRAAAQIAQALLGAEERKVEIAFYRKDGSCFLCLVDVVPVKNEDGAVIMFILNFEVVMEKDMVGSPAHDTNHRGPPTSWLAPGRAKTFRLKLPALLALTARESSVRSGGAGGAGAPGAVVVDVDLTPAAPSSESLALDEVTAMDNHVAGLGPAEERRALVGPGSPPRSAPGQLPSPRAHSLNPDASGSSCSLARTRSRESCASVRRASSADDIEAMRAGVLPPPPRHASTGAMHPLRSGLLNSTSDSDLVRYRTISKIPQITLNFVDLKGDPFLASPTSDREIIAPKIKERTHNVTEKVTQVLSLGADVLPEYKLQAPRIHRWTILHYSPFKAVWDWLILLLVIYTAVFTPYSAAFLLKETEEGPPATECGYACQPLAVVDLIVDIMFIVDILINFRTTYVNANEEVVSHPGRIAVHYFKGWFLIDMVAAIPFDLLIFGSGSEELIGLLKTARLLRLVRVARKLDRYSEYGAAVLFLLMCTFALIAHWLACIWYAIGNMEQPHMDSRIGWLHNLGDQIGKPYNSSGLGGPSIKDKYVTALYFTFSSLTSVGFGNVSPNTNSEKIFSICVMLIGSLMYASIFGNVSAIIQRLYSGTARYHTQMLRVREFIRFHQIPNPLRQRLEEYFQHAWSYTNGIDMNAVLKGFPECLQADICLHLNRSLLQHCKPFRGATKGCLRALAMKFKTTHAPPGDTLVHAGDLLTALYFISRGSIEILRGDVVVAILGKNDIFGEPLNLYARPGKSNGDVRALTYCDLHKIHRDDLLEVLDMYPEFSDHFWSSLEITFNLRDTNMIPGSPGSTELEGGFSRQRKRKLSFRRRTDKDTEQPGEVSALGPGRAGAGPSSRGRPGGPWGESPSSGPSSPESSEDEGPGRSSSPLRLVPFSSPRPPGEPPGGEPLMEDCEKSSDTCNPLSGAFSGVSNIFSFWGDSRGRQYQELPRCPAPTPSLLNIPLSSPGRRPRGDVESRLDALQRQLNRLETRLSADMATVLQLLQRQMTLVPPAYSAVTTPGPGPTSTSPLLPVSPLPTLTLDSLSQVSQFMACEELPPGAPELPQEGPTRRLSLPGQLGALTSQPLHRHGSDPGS
Chain of Cytochrome P450 3A4 (Homo sapiens) (P08684 whole entry, looked up): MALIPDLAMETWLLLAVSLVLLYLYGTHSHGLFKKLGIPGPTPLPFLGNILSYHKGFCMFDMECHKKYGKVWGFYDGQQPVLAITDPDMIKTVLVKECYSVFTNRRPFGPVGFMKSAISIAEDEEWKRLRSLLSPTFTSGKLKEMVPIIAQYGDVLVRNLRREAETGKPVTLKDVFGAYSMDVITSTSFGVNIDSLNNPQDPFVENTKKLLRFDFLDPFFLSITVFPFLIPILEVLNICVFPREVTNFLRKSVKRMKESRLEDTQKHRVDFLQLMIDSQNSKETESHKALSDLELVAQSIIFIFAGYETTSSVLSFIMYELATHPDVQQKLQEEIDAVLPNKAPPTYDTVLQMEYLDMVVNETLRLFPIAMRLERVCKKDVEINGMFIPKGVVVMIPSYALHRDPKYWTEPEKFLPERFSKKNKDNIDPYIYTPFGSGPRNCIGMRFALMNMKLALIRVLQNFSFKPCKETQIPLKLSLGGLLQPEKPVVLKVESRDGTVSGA
Chain of Nuclear receptor subfamily 1 group I member 2 (Rattus norvegicus) (Q9R1A7 whole entry, looked up): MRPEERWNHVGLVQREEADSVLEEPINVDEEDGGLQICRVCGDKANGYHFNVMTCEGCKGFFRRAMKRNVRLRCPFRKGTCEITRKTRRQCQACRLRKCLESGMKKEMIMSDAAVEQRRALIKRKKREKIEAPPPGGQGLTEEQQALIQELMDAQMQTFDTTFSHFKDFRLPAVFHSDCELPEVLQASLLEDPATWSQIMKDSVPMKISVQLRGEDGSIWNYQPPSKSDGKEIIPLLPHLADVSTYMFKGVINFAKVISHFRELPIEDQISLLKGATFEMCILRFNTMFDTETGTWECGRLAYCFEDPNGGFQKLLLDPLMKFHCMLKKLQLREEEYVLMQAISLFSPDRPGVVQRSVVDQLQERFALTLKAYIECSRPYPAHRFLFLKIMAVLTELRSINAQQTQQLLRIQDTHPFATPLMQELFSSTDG

`C[C@@H](O)[C@H]1C(=O)N2C(C(=O)O)=C(S[C@@H]3CN[C@H](CNS(N)(=O)=O)C3)[C@H](C)[C@H]12`: the Potency entry in assay [1], in assay [2], in assay [3], in assay [4], in assay [7] and in assay [8] was “inactive” in each case. In addition, the Potency was 18.8 µM (active) in [5], 9.77 µM (active) in assay [9], 15.5 µM (active) in assay [10] and 3.89 µM (active) in [11]. The max activation in assay [6] was -2.11%.

Consider `O=P(c1ccccc1)(c1ccccc1)c1ccccc1`, for which the Potency result in assay [1], in assay [2], in [3], in [4] and in [12] was “inactive” in each case. Further, the Potency in assay [5] was 27.3 µM (active); in assay [9] it was 5.64 µM (active); in assay [10], 6.33 µM (active).

With `Cc1cccc(C)c1NC(=O)CN1CCCC1`, the Potency result in [1], in assay [2], in assay [3], in [4], in assay [5] and in assay [7] was “inactive” each time. Further, the Potency result in [9], in assay [10], in assay [13], in assay [12] and in assay [11] was “inactive” throughout. Moreover, in [6], the max activation is -2.58%. Moreover, the Potency in assay [8] is 15.5 µM (active).

In the case of `OCCOc1cccc(OCCO)c1`, the Potency entry in assay [1], in [2], in assay [3], in assay [4], in assay [5] and in assay [9] was “inactive” each time. For the same compound, the Potency result in assay [12] and in assay [11] was “inactive” throughout.

As for `O=C(O)CCc1nc2ccccc2[nH]1`, the Potency result in [1], in assay [2], in assay [3], in [4], in assay [5] and in assay [8] was “inactive” in each case. The Potency entry in assay [13] and in [11] was “inactive” in each case.

As for `Cc1ccc2ccccc2c1[N+](=O)[O-]`, the Potency result in [1], in [2], in assay [3], in [4], in assay [14] and in assay [8] was “inactive” throughout. Also, the Potency result in [10] and in assay [12] was “inactive” throughout. For the same compound, the results for the Potency in assay [9] and in assay [13] were 79.6 µM (active) and 2.52 µM (active), respectively.

As to `CC(=O)Nc1ccccc1O`, the Potency entry in assay [1], in assay [2], in [3], in assay [4], in assay [14] and in [12] was “inactive” in each case.

For `CCCCCCCCCCCCCCCCCCCl`, the activity change, negative = cytotoxicity in [1] was -2.79% [at 8.39 µM]; in [3] it was -4.93% [at 8.39 µM]. For the same compound, in assay [2], the caspase activation was 0.121% [at 8.39 µM]. For the same compound, the caspase-3/7 activation in [4] is -1.95% [at 8.39 µM]. Also, the activation in assay [5] is 17.1% [at 8.39 µM]. Moreover, the activity change, negative = inhibition was -4.65% [at 10.5 µM] in assay [8]; -2.7% [at 10.5 µM] in assay [10]; -4.9% [at 10.5 µM] in assay [13]; 6.07% [at 6.97 µM] in [12]; -1.1% [at 10.5 µM] in assay [11].

Turning to `C[C@H]1C[C@H]2[C@@H]3CCC4=CC(=O)C=C[C@]4(C)[C@@]3(F)[C@@H](O)C[C@]2(C)[C@@]1(O)C(=O)COP(=O)(O)O`, the Potency entry in [1], in assay [2], in assay [3], in assay [4], in [14] and in assay [8] was “inactive” each time. For the same compound, the Potency result in assay [9], in assay [10], in [12] and in assay [11] was “inactive” each time.

Consider `CO[C@@H]1[C@@H](O[C@@H]2O[C@H](C)[C@@H](O[C@H]3C[C@@](C)(O)[C@@H](O)[C@H](C)O3)[C@H](N(C)C)[C@H]2O)[C@@H](CC=O)C[C@@H](C)[C@@H](O[C@@H]2CC[C@H](N(C)C)[C@@H](C)O2)/C=C/C=C/C[C@@H](C)OC(=O)C[C@H]1OC(C)=O`, for which the Potency in [1] was 26.6 µM (active). Besides, the Potency entry in assay [2], in assay [3], in assay [4], in [14], in assay [8] and in [9] was “inactive” each time. Moreover, the Potency entry in assay [10], in assay [13] and in assay [12] was “inactive” each time.

In the case of `CCCCCCCCOCCCN`, the Potency in assay [1] was 61.1 µM (active); in [8], 6.33 µM (active); in assay [9], 2 µM (active); in assay [10] it was 28.3 µM (active); in [13] it was 6.33 µM (active). In addition, the Potency entry in [2], in assay [3], in [4] and in [5] was “inactive” throughout.
